The values below come from PubChem BioAssay (NCI).

What all share (assay): NCI-60 one-dose screen, 48 h (100 = growth as untreated, 0 = no growth, -100 = all killed)
Common to all, as to settings: 10 µM

In assay [1] the test system is HCT-15 colon.
The subject of assay [2] is SNB-75 CNS.
The subject of assay [3] is SNB-19 CNS.
The test system of assay [4] is U251 CNS.
Assay [5] relates to PC-3 prostate.
Assay [6] deals with SK-MEL-5 melanoma.
Assay [7] has as its system UACC-62 melanoma.
Assay [8] has as its system LOX IMVI melanoma.
Assay [9] concerns SK-MEL-28 melanoma.
Assay [10] has as its system SK-MEL-2 melanoma.
Assay [11] relates to EKVX NSCLC.
Assay [12] relates to SN12C renal.
In assay [13] the test system is UO-31 renal.
Assay [14] has as its system TK-10 renal.
Assay [15] concerns ACHN renal.
For assay [16], the system named is CAKI-1 renal.
Assay [17] relates to A498 renal.
Assay [18] has as its system CCRF-CEM leukemia.
Assay [19] relates to MOLT-4 leukemia.

About 83,000 compounds went through this panel and 20% of them were active in at least one assay; those are over-represented in the sample as a whole.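 In brief: 96-well plates, 48 h treatment, single concentration, percent growth endpoint.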 A number with no mark means an inactive call. The source made the active and inactive calls. Rule for the calls: active = growth percent below 10; inactive = the rest.

For `Brc1ccc(N/N=C/c2c[nH]c3ccccc23)nc1`, the growth in assay [1] is 8.57% (active); in assay [2], 26.7%; in assay [3], 43.9%; in assay [4], 19.9%; in assay [5], 20%; in assay [6], 51.8%. Also, the growth in assay [7] was 54.8%; in assay [8], -2.43% (active); in assay [9], 63.6%; in assay [10], 83.6%; in assay [11] it was 24.4%; in [12], 15.3%. The growth in assay [13] is 2.76% (active); in assay [14] it was 70%; in assay [15], 27.5%; in [16], 25.9%; in assay [17] it was 43%; in assay [18], 6.57% (active). Further, the growth in [19] is 18%.

For `CN1C/C(=C\c2ccc(O)cc2O)c2[o+]c3cc(O)ccc3cc2C1`, the growth in assay [1] is 21.9%; in [2], 60.5%; in assay [3] it was 42.1%; in [4], 14%; in assay [5] it was 65.8%; in assay [6], 57.9%. For the same compound, the growth is 47.5% in [7]; -66.7% (active) in assay [8]; 17.3% in assay [9]; 46.5% in [10]; 78% in assay [11]; 39.9% in assay [12]. Besides, the growth in assay [13] was 63.6%; in [14] it was 82.4%; in assay [15], 71.9%; in assay [16] it was 70.1%; in [17], 117%; in assay [18], 41.1%. Further, in [19], the growth is 37.8%.

Turning to `Nc1nc(Nc2ccccc2)nn1Cc1c(Cl)cccc1Cl`, the growth in assay [1] is 37.5%; in [2], 67.5%; in [3], 58%; in [4], 53.8%; in [5] it was 27.4%; in assay [6] it was 23.5%. In addition, the growth in assay [7] was 33.5%; in [8] it was 16.3%; in assay [9] it was 55.5%; in [10], 49.2%; in assay [11], 20.2%; in [12], 44.5%. Also, the growth in assay [13] is 11.8%; in assay [14] it was 53.8%; in [15] it was 13.9%; in assay [16], 27.9%; in [17], -3.12% (active); in [18], 26.5%. In addition, in [19], the growth was 18.6%.

As for `NC(=Nc1ccc(OCCCCCCCCn2ccnn2)cc1)c1ccccc1`, the growth was 15.8% in [1]; 61.2% in assay [2]; 41.7% in assay [3]; 12.2% in assay [4]; 35.8% in assay [5]; 41.8% in assay [7]. Further, the growth was 26.6% in assay [8]; 49.2% in assay [9]; 14.8% in [10]; 42.7% in assay [11]; 32.3% in assay [12]; 40.7% in assay [13]. The growth in [14] is 70.9%; in [15] it was 34.4%; in assay [16], 37.9%; in assay [17], 98.1%; in assay [18] it was 15.6%.

As for `COc1cc(/C=C/C(=O)c2ccc(S(=O)(=O)NCCNc3nc(Nc4ccc(F)cc4)nc(N(C)C)n3)cc2)cc(OC)c1OC`, the growth in assay [1] is -65.9% (active); in [2], 88.2%; in [3] it was 15.6%; in assay [4], -81.2% (active); in assay [5], 9.45% (active); in assay [6], 32.4%. For the same compound, the growth in assay [7] was 34.2%; in assay [8] it was -100% (active); in assay [9] it was 18%; in assay [10] it was 98.4%; in assay [11], 48.4%; in assay [12] it was -32.1% (active). Also, the growth in [13] was 40.2%; in [14], 66.3%; in [15] it was -49% (active); in assay [16], 20.1%; in assay [17], 81.3%; in [18] it was 8.16% (active). Also, the growth in [19] is 8.5% (active).

For `C=CC(=O)Nc1nc(-c2cccc(NS(=O)(=O)c3cccc4c(N(C)C)cccc34)c2)cs1`, the growth was -76.8% (active) in assay [1]; 5.83% (active) in assay [2]; 15.6% in [3]; -59% (active) in assay [4]; -26% (active) in assay [5]; -87.7% (active) in assay [6]. Besides, the growth was -86.8% (active) in [7]; -93.6% (active) in [9]; -62.7% (active) in assay [10]; 29% in [11]; -56.6% (active) in assay [12]; -100% (active) in [13]. Also, the growth is -76.9% (active) in assay [14]; -79.8% (active) in [15]; -87.5% (active) in [16]; 25.7% in assay [17]; -32% (active) in assay [18].

Turning to `N#Cc1ccc(-c2nn(-c3ccc(C(=O)O)cc3)cc2CNc2cccc(Br)c2)cc1`, the growth in assay [1] was 35.5%; in assay [2], 101%; in [3], 51.7%; in [4], 37%; in assay [5] it was 40.1%; in assay [6] it was 24.1%. The growth in [7] is 41.8%; in assay [8], 13.2%; in [9] it was 35.6%; in assay [10] it was 71.7%; in assay [11] it was 65.9%; in [12], 59.2%. The growth in assay [13] was 60.5%; in [14], 102%; in [15] it was 66.8%; in [16] it was 73.4%; in assay [17], 94.5%; in assay [18], 23.7%. The growth in [19] was 23.9%.

Consider `COc1ccccc1[C@H]1C(C(=O)c2ccc(O)cc2)C2(N[C@@H]1c1ccccc1)C(=O)Nc1ccc(Br)cc12` (stereo partly drawn), for which the growth is 34.4% in assay [1]; 41% in assay [2]; 49.3% in assay [3]; 26.1% in [4]; 23.2% in assay [5]; 26.4% in assay [6]. Besides, the growth in [7] is 38.1%; in assay [8], -39.3% (active); in assay [9], 60%; in [10], 32.1%; in assay [11] it was 30%; in assay [12], 25%. For the same compound, the growth in assay [13] was 27.9%; in assay [14], 51%; in [15] it was 31.9%; in [16] it was 18.7%; in assay [17], 37.4%; in assay [18], 22%. For the same compound, the growth in assay [19] is -9.09% (active).
